In PubChem BioAssay (EPA / NIEHS):
Active and inactive are the calls of the source. Rule for the calls: active = hit-call score of the fitted dose curve at least 0.9, where 1 is the maximum; inactive = score below 0.9.

Experiments:
Conditions in all cases: mRNA level, 48 h; actives raise or lower the signal
[1] = read-out: Cytochrome P450 3A7 (Homo sapiens) (UniProt P24462); assay: LTEA_HepaRG_CYP3A7: Life Technologies and Expression Analysis (LTEA) Assay for CYP3A7 using HepaRG (AID 2283492)
How it was run: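 qRT-PCR of CYP3A7 in HepaRG lysates after 48 h treatment; concentration-response (8 points, max 100 uM) analysed bidirectionally relative to 0.5% DMSO controls.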

CYP3A5 (gene 1577) = assay: LTEA_HepaRG_CYP3A5: Life Technologies and Expression Analysis (LTEA) Assay for CYP3A5 using HepaRG (AID 2283493)
How it was run: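 HepaRG plated 48 h, switched to serum-free induction medium, chemicals added 48 h (max 100 uM, half-log, 0.5% DMSO). RNA isolated; CYP3A5 by TaqMan qRT-PCR. Gain/loss vs DMSO.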

[2] = read-out: Fatty Acid-Binding Protein 1 (FABP1), FABP1 (gene 2168); assay: LTEA_HepaRG_FABP1: Life Technologies and Expression Analysis (LTEA) Assay for Fatty Acid-Binding Protein 1 (FABP1) using HepaRG (AID 2283494)
How it was run: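 Differentiated human HepaRG cells were exposed in duplicate for 48 h in serum-free induction medium to 8-point half-log concentration series topping at 100 uM in 0.5% DMSO. FABP1 mRNA measured by TaqMan qRT-PCR, normalized to ACTB/GAPDH/POLR2A; bidirectional fit versus DMSO.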

[3] = read-out: Cytochrome P450 4A22 (Homo sapiens) (UniProt Q5TCH4); assay: LTEA_HepaRG_CYP4A22: Life Technologies and Expression Analysis (LTEA) Assay for Cytochrome P450 4A22 (CYP4A22) using HepaRG (AID 2283495)
How it was run: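 Concentration-response (8 points, max 100 uM, 0.5% DMSO) in human HepaRG liver cells after 48 h exposure. CYP4A22 mRNA by TaqMan qRT-PCR with housekeeping-gene normalization.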

[4] = read-out: Cytochrome P450 7A1 (Homo sapiens) (UniProt P22680); assay: LTEA_HepaRG_CYP7A1: Life Technologies and Expression Analysis (LTEA) Assay for Cytochrome P450 7A1 (CYP7A1) using HepaRG (AID 2283496)
How it was run: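 HepaRG cells plated 48 h, then switched to serum-free induction medium and exposed in duplicate for 48 h to 8-point half-log series from 100 uM in 0.5% DMSO. CYP7A1 mRNA by qRT-PCR (TaqMan), normalized to ACTB/GAPDH/POLR2A; bidirectional fit versus DMSO.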

[5] = read-out: Glutathione S-Transferase (GSTA2), GSTA2 (gene 2939); assay: LTEA_HepaRG_GSTA2: Life Technologies and Expression Analysis (LTEA) Assay for Glutathione S-Transferase (GSTA2) using HepaRG (AID 2283497)
How it was run: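 Human HepaRG cells, plated 48 h, then exposed in serum-free induction medium for 48 h to eight half-log concentrations up to 100 uM in 0.5% DMSO, duplicate. GSTA2 mRNA by qRT-PCR, normalized to ACTB/GAPDH/POLR2A; bidirectional fit versus DMSO.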

[6] = read-out: Glutamate-cysteine ligase catalytic (GCLC), GCLC (gene 2729); assay: LTEA_HepaRG_GCLC: Life Technologies and Expression Analysis (LTEA) Assay for Glutamate-cysteine ligase catalytic (GCLC) using HepaRG (AID 2283498)
How it was run: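 Differentiated human HepaRG cells, plated 48 h then switched to serum-free induction medium, were exposed in duplicate for 48 h to 8 half-log concentrations topping at 100 uM in 0.5% DMSO. GCLC mRNA was quantified by qRT-PCR against ACTB, GAPDH and POLR2A.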

[7] = read-out: growth arrest and DNA damage 45 (GADD45G), GADD45G (gene 10912); assay: LTEA_HepaRG_GADD45G: Life Technologies and Expression Analysis (LTEA) Assay for growth arrest and DNA damage 45 (GADD45G) using HepaRG (AID 2283499)
How it was run: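 Concentration-response in HepaRG: 48 h dosing, 0.5% DMSO, highest level 100 uM. GADD45G expression by qRT-PCR, normalised to endogenous controls; bidirectional fit to DMSO.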

[8] = read-out: Glutamate-cysteine ligase regulatory (GCLM), GCLM (gene 2730); assay: LTEA_HepaRG_GCLM: Life Technologies and Expression Analysis (LTEA) Assay for Glutamate-cysteine ligase regulatory (GCLM) using HepaRG (AID 2283500)
How it was run: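 Cells were plated, cultured 48 h, switched to serum-free induction medium, then dosed in duplicate for 48 h at eight half-log concentrations up to 100 uM. RNA was then profiled by qRT-PCR; gain or loss versus DMSO was fitted.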

[9] = read-out: Glutathione S-transferase M3 (GSTM3), GSTM3 (gene 2947); assay: LTEA_HepaRG_GSTM3: Life Technologies and Expression Analysis (LTEA) Assay for Glutathione S-transferase M3 (GSTM3) using HepaRG (AID 2283501)
How it was run: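 Expression of GSTM3 is determined by qRT-PCR in human liver HepaRG cells treated 48 h with an 8-point half-log range from 100 uM in 0.5% DMSO.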

Measured: AC50

Chain of Cytochrome P450 3A7 (Homo sapiens) (P24462 whole entry, looked up): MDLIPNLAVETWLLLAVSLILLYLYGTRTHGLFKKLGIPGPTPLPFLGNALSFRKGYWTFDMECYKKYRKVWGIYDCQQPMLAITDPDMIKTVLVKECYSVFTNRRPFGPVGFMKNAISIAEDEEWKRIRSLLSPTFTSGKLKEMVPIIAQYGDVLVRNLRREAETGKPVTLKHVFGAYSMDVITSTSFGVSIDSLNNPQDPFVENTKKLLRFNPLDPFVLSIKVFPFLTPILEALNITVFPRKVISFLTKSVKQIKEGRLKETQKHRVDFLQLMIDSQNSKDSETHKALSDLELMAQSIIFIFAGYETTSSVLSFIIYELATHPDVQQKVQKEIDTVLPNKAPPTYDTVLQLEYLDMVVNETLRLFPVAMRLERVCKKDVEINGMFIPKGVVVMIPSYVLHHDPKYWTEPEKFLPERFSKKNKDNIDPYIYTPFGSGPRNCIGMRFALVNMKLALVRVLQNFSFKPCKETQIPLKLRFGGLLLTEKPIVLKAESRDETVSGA

NC(=O)c1nc(-c2cccc(-c3cc(F)ccc3OCC(F)(F)C(F)(F)F)c2)n[nH]1
active: [2] 50 µM | [3] 9.78 µM
inactive: all other assays above

Cc1cccc2ccccc12
inactive: all assays above

Oc1ccccc1
not listed: [8]
inactive: all other assays above

C[C@]12CC[C@@H]3c4ccc(O)cc4CC[C@H]3[C@@H]1CCC2=O
active: [2] 30.8 µM
inactive: [5] | [6] | [7] | [9]

C[C@]12CC[C@@H]3c4ccc(O)cc4CC[C@H]3[C@@H]1CC[C@H]2O
active: [2] 74.3 µM | [3] 76 µM
not listed: [1] | [8]
inactive: all other assays above

CCN(Cc1cccc(S(=O)(=O)O)c1)c1ccc(C(=C2C=CC(=[N+](CC)Cc3cccc(S(=O)(=O)O)c3)C=C2)c2ccccc2S(=O)(=O)[O-])cc1
not listed: [8]
inactive: all other assays above

O=C(O)c1ccccc1-n1cc(C(=O)O)c(=O)c2cc(Nc3c(F)cc(F)cc3Cl)c(Cl)cc21
active: [1] 3 µM
not listed: [8]
inactive: all other assays above

O=C(O)Cn1c(=O)n(Cc2ccc(Br)cc2F)c(=O)c2ccc(Cl)cc21
not listed: [1] | [8]
inactive: all other assays above

CCN(CC)C(=O)c1cc(S(=O)(=O)Cc2ccccc2)c(N2CCC(c3ccccc3)CC2)cc1N(CC)CCN(C)C
inactive: [2] | [3] | [4] | [9]
active: [1] 1.9 µM | CYP3A5 (gene 1577) 32.2 µM | [5] 4.51 µM | [6] 30.7 µM | [7] 20.5 µM

O=C(Nc1ccc(Cl)cc1)Nc1ccc(Cl)c(Cl)c1
active: [2] 16.7 µM | [3] 24.2 µM | [4] 26 µM | [5] 27.2 µM | [7] 22.8 µM
inactive: CYP3A5 (gene 1577) | [9]

O=c1c(-c2ccc(O)cc2)coc2cc(O)cc(O)c12
not listed: [8]
inactive: all other assays above

CCCCOC(=O)CC(CC(=O)OCCCC)(OC(C)=O)C(=O)OCCCC
not listed: [8]
inactive: all other assays above

Cc1occc1C(=O)Nc1ccc(C(=O)N2CCC(F)(F)/C(=C\C(=O)N3CCC(N4CCCCC4)CC3)c3ccccc32)cc1
active: [3] 57.5 µM | [4] 17.2 µM | [5] 52 µM | [9] 31.2 µM
not listed: [8]
inactive: all other assays above

CN1C(=O)CC[C@H]1c1cccnc1
not listed: [8]
inactive: all other assays above

OC12N=C(c3ccccc3)SC1Cc1cc(Cl)ccc12 (configuration not stated)
active: [1] 59 µM | CYP3A5 (gene 1577) 8.12 µM | [2] 34.4 µM | [3] 63.2 µM | [4] 9.92 µM | [5] 30 µM | [7] 2.05 µM
inactive: [6] | [9]

CCCCCCCCOC(=O)c1cc(O)c(O)c(O)c1
not listed: [8]
inactive: all other assays above

CC1(C)NC(=O)N(c2ccc([N+](=O)[O-])c(C(F)(F)F)c2)C1=O
active: CYP3A5 (gene 1577) 32.3 µM | [2] 66.7 µM | [3] 67.4 µM | [4] 90.1 µM | [5] 78.4 µM | [6] 83.4 µM | [7] 77.4 µM
inactive: [1] | [9]

Cc1cc(F)ccc1-c1cc(N2CC[C@@H](O)[C@H]2CO)ncc1N(C)C(=O)C(C)(C)c1cc(C(F)(F)F)cc(C(F)(F)F)c1
inactive: [1] | CYP3A5 (gene 1577) | [9]
active: [2] 13.9 µM | [3] 16.4 µM | [4] 20 µM | [5] 10.4 µM | [6] 75.4 µM | [7] 20.1 µM

CCCC(=O)OCCC(C)C
not listed: [8]
inactive: all other assays above

CC1=CC(=O)/C(=C(/C)O)C(=O)O1
not listed: [8]
inactive: all other assays above

c1ccc2ccccc2c1
not listed: [8]
inactive: all other assays above

COCC(C)OCC(C)OCC(C)O (configuration not stated)
not listed: [8]
inactive: all other assays above

Cc1ncc(CO)c(CO)c1O
not listed: [8]
inactive: all other assays above

CCCCCCCCCCCCO
not listed: [4]
inactive: all other assays above

CN(C)c1ccc(C(=C2C=CC(=[N+](C)C)C=C2)c2ccc(N(C)C)cc2)cc1
active: CYP3A5 (gene 1577) 24.6 µM | [2] 2.76 µM | [3] 3.65 µM | [4] 4.38 µM | [5] 4.31 µM | [6] 20.1 µM | [7] 11.7 µM | [8] 95.3 µM | [9] 7.35 µM

CO[C@H]1/C=C/O[C@@]2(C)Oc3c(C)c(O)c4c(O)c(c(/C=N/N5CCN(C)CC5)c(O)c4c3C2=O)NC(=O)/C(C)=C\C=C\[C@H](C)[C@H](O)[C@@H](C)[C@@H](O)[C@@H](C)[C@H](OC(C)=O)[C@@H]1C
active: [2] 0.486 µM | [4] 1.62 µM | [5] 0.379 µM
inactive: [3] | [6] | [7] | [9]

O=C1c2ccccc2C(=O)N1CCc1noc(-c2ccc(CN3CCCCCC3)s2)n1
not listed: [8]
inactive: all other assays above

NCc1cccc(C2CCN(C(=O)c3ccc(C#Cc4ccccc4F)o3)CC2)c1
inactive: [2] | [6] | [7] | [9]
active: [1] 77.7 µM | CYP3A5 (gene 1577) 81.1 µM | [3] 81 µM | [4] 86.3 µM | [5] 78.9 µM

CC[C@@H]1C[C@H](N(Cc2cc(C(F)(F)F)cc(C(F)(F)F)c2)C(C)=O)c2cc(C(F)(F)F)ccc2N1C(=O)OC(C)C
active: [1] 0.435 µM | [2] 4.3 µM | [3] 9.62 µM
not listed: [8]
inactive: all other assays above

COc1ccc2cc(S(=O)(=O)N[C@H](CC(=O)N[C@H](Cc3ccc(CN4[C@H](C)CCC[C@@H]4C)cc3)C(=O)N(C)C(C)C)c3ccc4c(c3)OCO4)ccc2c1
inactive: [4] | [7]
active: [1] 25.2 µM | CYP3A5 (gene 1577) 22.1 µM | [2] 12.1 µM | [3] 2.63 µM | [5] 81.6 µM | [6] 56.4 µM | [9] 22.5 µM

CC(=O)N1CCN(c2ccc(OC[C@H]3CO[C@](Cn4ccnc4)(c4ccc(Cl)cc4Cl)O3)cc2)CC1
inactive: [7]
active: CYP3A5 (gene 1577) 50 µM | [2] 12.7 µM | [4] 12.9 µM | [5] 11.3 µM | [6] 65.5 µM | [8] 88.7 µM | [9] 22.7 µM

CCCCCCCC[Si](OCC)(OCC)OCC
not listed: [8]
inactive: all other assays above

OCCO
not listed: [3] | [4] | [8]
inactive: all other assays above

CCCCOC(=O)c1ccc(O)cc1
not listed: [8]
inactive: all other assays above

CC(C)(O)c1ccc(CNC(=O)c2cccnc2Oc2ccc3nonc3c2)cc1
active: [1] 6.62 µM
not listed: [8]
inactive: all other assays above

CCCCCCCCOc1ccc(C(=O)c2ccccc2)c(O)c1
not listed: [8]
inactive: all other assays above

c1ccc2n[nH]nc2c1
not listed: [1] | [3] | [8]
inactive: all other assays above

Clc1cc(Cl)c2c(c1)N=C1CCCCCN1C2
active: [1] 7.11 µM
not listed: [8]
inactive: all other assays above

CC(C)(c1cc(Br)c(O)c(Br)c1)c1cc(Br)c(O)c(Br)c1
active: [1] 9.73 µM | [5] 72.4 µM | [6] 78 µM
not listed: [8]
inactive: all other assays above

COc1cc(C(=O)NC2CCN(C)CC2)ccc1Nc1ncc2c(n1)N(C1CCCC1)CC(F)(F)C(=O)N2C
inactive: CYP3A5 (gene 1577) | [8]
active: [2] 6.44 µM | [3] 3.23 µM | [4] 8.23 µM | [5] 12 µM | [6] 21.3 µM | [7] 85.6 µM | [9] 3.73 µM
